Source: the supplement of paper PMC13380429

System: Vero E6 infected with SARS-CoV-2
Assay: inhibition of SARS-CoV-2 cytopathic effect; higher = more antiviral protection, active = above 15
Settings: 48 h

Measured: inhibition of SARS-CoV-2 cytopathic effect

COc1ccc(-c2cc(=O)c3c(O)cc(O[C@@H]4O[C@H](CO[C@@H]5O[C@@H](C)[C@H](O)[C@@H](O)[C@H]5O)[C@@H](O)[C@H](O)[C@H]4O)cc3o2)cc1O [diosmin]
inactive: 1 nM 3.94% | 8.33 nM -0.11% | 100 nM -2.26% | 833.33 nM 4.64% | 10000 nM -2.85%

CO/N=C(\C(=O)N[C@@H]1C(=O)N2C(C(=O)[O-])=C(C[n+]3ccn4ncccc43)CS[C@H]12)c1nsc(N)n1 [cefozopran]
inactive: 1 nM -1.88% | 8.33 nM 1.38% | 100 nM -0.43% | 833.33 nM -0.82% | 10000 nM -0.02%

Cc1ccc(C(=O)N(CCCN)[C@@H](c2nc3cc(Cl)ccc3c(=O)n2Cc2ccccc2)C(C)C)cc1 [ispinesib]
inactive: 1 nM 0.51% | 8.33 nM -1.24% | 100 nM -2% | 833.33 nM -2.99% | 10000 nM -4.72%

N#C/C(=C1/SC[C@@H](c2ccc(Cl)cc2Cl)S1)n1ccnc1 [luliconazole]
inactive: 1 nM 1% | 8.33 nM 1.92% | 100 nM 2.17% | 833.33 nM 1.1% | 10000 nM 3.29%

C[C@H]1COc2c(C3(N)CC3)c(F)cc3c(=O)c(C(=O)O)cn1c23 [pazufloxacin]
inactive: 1 nM -5.2% | 8.33 nM -1.82% | 100 nM 2.15% | 833.33 nM 0.57% | 10000 nM -3.15%

CN(Cc1ccccc1)C(=O)[C@H](Cc1ccc2ccccc2c1)NC(=O)[C@@H]1C[C@@H](O)CN1C(=O)c1cn(C)c2ccccc12
inactive: 1 nM 1.18% | 8.33 nM 4.31% | 100 nM 3.48% | 833.33 nM 1.69% | 10000 nM 1.87%

Cc1ccnc2c1CCCC2C(N)=S (stereo not given) [isotiquimide]
inactive: 1 nM 2.13% | 8.33 nM 1.38% | 100 nM 1.08% | 833.33 nM 1.85% | 10000 nM 2.59%

CO[C@H]1[C@H](O)[C@@H](O)[C@@H](O)[C@H](O)[C@@H]1O [pinitol]
inactive: 1 nM 0.84% | 8.33 nM -0.26% | 100 nM -2.68% | 833.33 nM -0.47% | 10000 nM 1.55%

CN(C)CCOC(=O)COc1ccc(Cl)cc1 [meclofenoxate]
inactive: 1 nM 2.47% | 8.33 nM 0.23% | 100 nM 1.17% | 833.33 nM 1.28% | 10000 nM 1.66%

CC(=O)c1ccc(NS(C)(=O)=O)c(Oc2ccc(F)cc2F)c1
inactive: 1 nM 4.46% | 8.33 nM 0.47% | 100 nM 0.56% | 833.33 nM 1.88% | 10000 nM 2.13%

CC(=N)NCc1cccc(CN)c1
inactive: 1 nM 0.8% | 8.33 nM -0.79% | 100 nM -0.18% | 833.33 nM 1.65% | 10000 nM 0.53%

O=C(Nc1ccc(C(O)(C(F)(F)F)C(F)(F)F)cc1)c1ccc(C(F)(F)F)cc1
inactive: 1 nM 0.8% | 8.33 nM 1.24% | 100 nM 0.25% | 833.33 nM 1.02% | 10000 nM 1.6%

CCNC(=O)C#Cc1ccc2c(C(=Nc3ccc(CN(C)C)cc3)c3ccccc3)c(O)[nH]c2c1
inactive: 1 nM 0.51% | 8.33 nM -0.81% | 100 nM -4.45% | 833.33 nM -15.2% | 10000 nM -20.6%

O=C(COc1cccc2c(=O)[nH]ccc12)c1ccccc1
inactive: 1 nM -1.31% | 8.33 nM 1.84% | 100 nM -0.2% | 833.33 nM -0.52% | 10000 nM 0.99%

COc1cccc2c1C(=O)c1c(O)c3c(c(O)c1C2=O)C[C@@](O)(C(=O)CO)C[C@@H]3O[C@H]1C[C@H](N2CCO[C@H](OC)C2)[C@H](O)[C@H](C)O1 [nemorubicin]
inactive: 1 nM 1.94% | 8.33 nM -5.08% | 100 nM -8.02% | 833.33 nM -7.55% | 10000 nM -7.13%

COc1cc(O)c2c(c1)C(=O)c1cc(C)cc(O)c1C2=O [rheochrysidin]
inactive: 1 nM 1.91% | 8.33 nM 1.62% | 100 nM 1.33% | 833.33 nM -0.52% | 10000 nM -0.59%

CC(=O)NCC(=O)N[C@H](CCC(=O)O)C(=O)O [N-acetylglycyl-D-glutamic-acid]
inactive: 1 nM 1.3% | 8.33 nM -0.41% | 100 nM -0.4% | 833.33 nM -0.04% | 10000 nM 1.12%

CCOc1cc(C(=O)Nc2ccc(Cl)c(-c3nc4ccccc4[nH]3)c2)cc(OCC)c1OCC
inactive: 1 nM 2.95% | 8.33 nM 2.03% | 100 nM 0.45% | 833.33 nM -3.49% | 10000 nM 4.29%
